Source: article PMC5540273 (PLoS ONE, 2017)

Test system: WNK4
Details: concentration: 1 μM, replicates: in singlicate; n = 1
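Also: KINOMEscan kinase panel screen.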

Point of comparison: `Cn1cc(-c2ccc3c(c2)CCN3C(=O)Cc2cccc(Cl)c2)c2c(N)ncnc21` [GSK2606590], “%Inh” value 5%. Against it:
- COC(=O)Nc1nc2ccc(Oc3ccc(NC(=O)Nc4cc(C(F)(F)F)ccc4F)cc3)cc2n1C.Cl [GW692089] — higher, 28%
- O=C(O)C(F)(F)F.O=C(O)C(F)(F)F.O=c1[nH]ccc2nc(N[C@@H]3CCCNC3)nc(Nc3ccc(S(=O)(=O)N4CCOCC4)cc3)c12 [GSK2177277] — lower, 0%
- CCn1c(-c2nonc2N)nc2c(C#CC(C)(C)O)ncc(OCCCCN)c21.O=C(O)C(F)(F)F.O=C(O)C(F)(F)F [GSK507274] — lower, 3%

Test system: T1, YANK1
T1 construct: gene STK32A
Details: concentration: 1 μM, replicates: in singlicate; n = 1

Point of comparison: `O=C(NC1CCN(c2ccnc(Nc3ccc(F)cc3)n2)C1)c1cc2ccccc2s1` (centres unmarked) [GSK1379716], “%Inh” value 0%. Against it:
- CN1CCN(Cc2cccc(-c3ccc4c(Nc5ccc(Oc6ccccc6)cc5)ccnc4c3)c2)CC1 [GW578342] — higher, 3%
- O=C(Nc1ccccc1F)NC1CCN(c2ccnc(Nc3ccc(F)cc3)n2)CC1 [GSK1379800] — the same, 0%
- Cl.c1ccc(-c2ccc3c(Nc4ccc5[nH]ncc5c4)ccnc3c2)nc1 [GW440137] — higher, 3%
- CCn1c(-c2nonc2N)nc2c(C#CC(C)(C)O)nc(OC[C@H](N)c3ccccc3)cc21 [GSK943949] — the same, 0%
- O=C(Nc1cccc(-c2nn3ccccc3c2-c2ccnc(Nc3cccc(C(F)(F)F)c3)n2)c1)c1c(F)cccc1F [GSK292658] — higher, 12%
- Cn1cc(-c2ccc3c(c2)CCN3C(=O)Cc2cccc(F)c2)c2c(N)ncnc21 [GSK2603358] — the same, 0%
- COc1cc(Nc2nccc(N3CCC(NC(=O)c4cc5ccccc5s4)C3)n2)cc(OC)c1OC (centres unmarked) [GSK1379760] — higher, 13%
- COCCOCCOc1cc2ncc3c4ccc(C#N)cc4[nH]c3c2cc1OC — the same, 0%
- Cl.Cl.NCC(NC(=O)c1cc(-c2ccccc2)c(-c2ccnc3[nH]ccc23)s1)c1ccccc1 (centres unmarked) [GSK1321561] — higher, 48%
- COc1cc(Nc2nccc(-c3c(-c4cccc(NC(=O)c5c(F)cccc5F)c4)nn4ncccc34)n2)cc(OC)c1OC [GSK327238] — higher, 50%
- CN(C)S(=O)(=O)c1cc(-c2ccc3nccc(-c4cccc(S(N)(=O)=O)c4)c3c2)cnc1N [GSK1669921] — higher, 31%
- Cl.Cl.NCC(NCc1ccc(-c2ccnc3[nH]ccc23)s1)c1ccccc1 (centres unmarked) [GSK1321565] — the same, 0%
- Cc1ccc(S(=O)(=O)Nc2ccc(Nc3nccc(Nc4cccc5[nH]ncc45)n3)cc2)cc1 [GSK581271] — the same, 0%
- CC(=O)Nc1nc2cnc(Nc3cc(NC(=O)c4cccc(C5(C#N)CC5)c4Cl)ccc3C)nc2s1 — the same, 0%
- CNC(=O)c1ccccc1Nc1nc(Nc2ccc(N3CCOCC3)cc2)ncc1Cl.Cl [GSK1576028] — higher, 58%
- Cc1ccc(C(=O)N2CC[C@@H](O)C2)cc1-n1c(C)cc(OCc2ccc(F)cc2F)c(Br)c1=O — the same, 0%
- COc1ccc(Nc2nccc(N3CCC(NC(=O)Nc4cccc(OC)c4)C3)n2)cc1 (centres unmarked) [GSK1379742] — higher, 10%
- Cl.Cl.NCC(C(=O)Nc1cc(Br)c(-c2ccnc3[nH]ccc23)s1)c1ccccc1 (centres unmarked) [GSK1269851] — higher, 8%
- Oc1cc(Nc2ccnc3cc(I)ccc23)ccc1F [GW552771] — higher, 10%
- COc1ccc(Nc2nccc(NCCNC(=O)c3cc4ccccc4s3)n2)cc1 [GSK1379896] — higher, 12%
- CCS(=O)(=O)c1ccc(OC)c(Nc2nccc(-c3c(-c4cccc(NC(=O)c5c(F)cccc5F)c4)nn4ncccc34)n2)c1 [GSK326180] — the same, 0%
- COc1cccc(C(=O)Nc2cccc(Oc3ccc4nc(NC(=O)C5CC5)cn4n3)c2)c1 — the same, 0%
- CN(C)Cc1ccc(-c2ccc3c(Nc4ccc(Oc5ccccn5)cc4)ccnc3c2)o1 [GW567148] — the same, 0%
- Clc1ccc(-c2nn3ncccc3c2-c2ccnc(Nc3ccc4c(c3)OCCO4)n2)cc1 [GW829116] — the same, 0%
- Cl.c1ccc(-c2ccc3c(Nc4ccc5[nH]ccc5c4)ccnc3c2)nc1 [GW440138] — the same, 0%
- Fc1ccc(-c2ncn(C3CCNCC3)c2-c2ccnc(Oc3ccc(-c4ccccc4)cc3)n2)cc1 [SB-245391] — higher, 90.8%
- O=C(Nc1cccc(Oc2ccc3nc(NC(=O)C4CC4)cn3n2)c1)c1ccccc1C(F)(F)F — the same, 0%
- COc1cccc(C2=C(Nc3ccc(Cl)c(C(=O)O)c3)C(=O)NC2=O)c1 [SB-390769] — higher, 100%
- Cc1ccc(C(=O)Nc2ccc(Nc3ccnc4cc(-c5nccs5)ccc34)cc2O)cc1.Cl [GW494702] — higher, 9%
- Cc1ccc(C)c(NC(=O)NC2CCN(c3ccnc(Nc4ccc(F)cc4)n3)C2)c1 (centres unmarked) [GSK1379720] — the same, 0%
- COc1ccc(-c2coc3ccc(-c4nnc(SCc5ccc(OC)c(C(F)(F)F)c5)o4)cc23)cc1 — higher, 10%
- COc1cc(Nc2ncc3c(C)nc(-c4cc5ccccc5[nH]4)n3n2)cc(OC)c1OC [GW869516] — the same, 0%
- Cn1cc(-c2ccc3c(c2)CCN3C(=O)Cc2cccc(Cl)c2)c2c(N)ncnc21 [GSK2606590] — higher, 10%
- COC(=O)Nc1nc2ccc(Oc3ccc(NC(=O)Nc4cc(C(F)(F)F)ccc4F)cc3)cc2n1C.Cl [GW692089] — the same, 0%
- O=C(O)C(F)(F)F.O=C(O)C(F)(F)F.O=c1[nH]ccc2nc(N[C@@H]3CCCNC3)nc(Nc3ccc(S(=O)(=O)N4CCOCC4)cc3)c12 [GSK2177277] — higher, 96.6%
- CCn1c(-c2nonc2N)nc2c(C#CC(C)(C)O)ncc(OCCCCN)c21.O=C(O)C(F)(F)F.O=C(O)C(F)(F)F [GSK507274] — higher, 31%
